Results on 16 compounds are retold here after ChEMBL document CHEMBL3433997, “St. Jude Leishmania screening dataset” (2016).

For the assay, the target named is Glucose transporter (Leishmania mexicana) (UniProt O61059). The assay is described as follows: ST_JUDE_LEISH: Cytotoxicity at 2uM final concentration against transgenic Leishmania Mexicana promastigotes LmGT2 that are glucose transport deficient and complemented with the L. Mexicana glucose transporter 2. Activity is measured by DNA content using SYBR green in vitro. In kind it is functional.
The term inhibition denotes the relative decrease from the control value, in per cent. As to `O=c1[nH]c2c(cc1CNC1CCCCC1)c(-c1ccc(F)cc1)nn2-c1ccccc1`, the inhibition was found to be 0.4%. As to `O=C(Nc1cccc(-c2ccc(-c3nc4ccccc4[nH]3)cc2)c1)c1ccncc1`, the inhibition turned out to be 2.5%.

Take `COc1cc(NCC(CN)Cc2ccc3c(c2)OCO3)nc2ccccc12` (stereo unspecified): the inhibition was determined as 5.88%. With `O=C(Nc1ccccc1-c1nc2ccccc2s1)C(Cl)(Cl)Cl`, the inhibition was 0.54%. To `Cc1noc(C)c1-c1cccc(CNCc2cccc(-c3csc(-c4nc5ccccc5[nH]4)c3)c2)c1` belongs 1.31%; to `O=c1cc(NCCCNCc2cc(C(F)(F)F)ccc2Cl)[nH]c2ccccc12`, -1.57%.

Take `COc1ccc2nc(C)cc(Nc3ccc(Oc4ccc5ccccc5c4Cl)c(Cl)c3)c2c1`: the inhibition amounted to 8.39%. Consider `Cc1cc(NC2CCN(CC3CCCCC3)C2)nc(Nc2ccc(Cl)cc2)n1` (stereo unspecified), for which the inhibition came to 2.63%. Take `CCCc1cn2c3c(cc(C(=O)N[C@@H](Cc4ccccc4)[C@H](O)CNC4CCCCC4)cc13)N(C)S(=O)(=O)CC2`: the inhibition was found to be 1.49%. Regarding `CC(C)[C@H](NCC(=O)c1ccccc1)C(=O)O`, the inhibition is -0.17%. As for `COc1ccc2ccccc2c1CCCCN1CCN(CC(c2ccc(F)cc2)N2CCC(N3CCCC3)CC2)CC1` (stereo unspecified), the inhibition is 7.05%. Turning to `Cc1c(CC(=O)N(C)C2CCN(CCCCCNC(=O)/C=C/c3ccc(Cl)c(Cl)c3)CC2)sc2ccc(Cl)cc12`, the inhibition was 5.9%. In the case of `C[C@@H](Nc1nc(NCc2ccccc2)c2sccc2n1)c1ccccc1`, the inhibition came out at 8.39%. For the compound `Cc1cc(N[C@@H](CC(C)C)C(=O)NCCOc2ccccc2)nc(Nc2ccccc2)n1`, the inhibition was found to be 1.29%.

`N=C(N)NC(=O)Nc1cc(Br)c(Cl)c(C(F)(F)F)c1`: the inhibition turned out to be 0.66%. As to `CCc1cn2c3c(cc(C(=O)N[C@@H](Cc4ccccc4)[C@H](O)CNC(C)C)cc13)N(C)S(=O)(=O)C2`, the inhibition worked out at 0.06%.
